Measurements published in PubChem BioAssay.
Active and inactive are the calls of the source. Rule as the data show it, unless noted: active = inhibition above about 80%; inactive = the rest.

Experiments:
[1] = growth inhibition, single agent or in combination, cell-based, chromothripsis tumors, cisplatin or BGB combos (AID 1671449); details: LFS_MB_P medulloblastoma cells;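 also: cells exposed for 96 hours; 0% = vehicle DMSO and 100% = killing by high DMSO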
[2] = growth inhibition, single agent and combos, cell-based, chromothripsis tumors, cisplatin or BGB combos (AID 1671450); details: HDN33 neuroblastoma cells, stronger effect = higher value;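 also: cells exposed to compound for four days; 0% = vehicle DMSO and 100% = cell killing by high DMSO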
[3] = growth inhibition, single agents and combos, ICB984, cell-based, cisplatin or BGB combos, synergistic combos for chromothripsis tumors (AID 1671451; call rule not given here;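 also: cells exposed for 96 hours before readout; 0% = vehicle DMSO and 100% = killing by high DMSO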); details: ICB984 medulloblastoma cells, drug combinations, stronger effect = higher value
[4] = growth inhibition, single agents and combos, LFS_MB_1R, cell-based, cisplatin or BGB combos, synergistic combos for chromothripsis tumors (AID 1671452); details: LFS_MB_1R medulloblastoma cells, stronger effect = higher value;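 also: cells exposed for 96 hours before readout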
[5] = growth inhibition, single agents and combos, HTB85, cell-based, BGB or cisplatin IC20 combos, synergistic combos for chromothripsis tumors (AID 1671453); details: HTB85 osteosarcoma cells, drug combinations, stronger effect = higher value;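 also: cells exposed for 96 hours before readout; 0% = vehicle DMSO and 100% = high DMSO killing control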
[6] = growth inhibition, single agents and combos, CRL2098, cell-based, BGB or cisplatin IC20 combos, synergistic combos for chromothripsis tumors (AID 1671454); details: CRL2098 osteosarcoma cells, drug combinations, stronger effect = higher value;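 also: cells exposed for 96 h before readout; 0% = vehicle DMSO and 100% = killing by high DMSO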
[7] = growth inhibition, single agents and combos, HD-MB03, cell-based, BGB or cisplatin IC20 combos, synergistic combos for chromothripsis tumors (AID 1671455; in the data active = inhibition above about 83%;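 also: 0% = vehicle DMSO and 100% = high DMSO as cytotoxic control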); details: HD-MB03 medulloblastoma cells, stronger effect = higher value
[8] = growth inhibition, single agents and combos, UWB1.289, cell-based, BGB or cisplatin combos, synergistic combos for chromothripsis tumors (AID 1671456); details: UWB1.289 ovarian carcinoma cells, stronger effect = higher value;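 also: cells exposed to compound for four days; 0% = vehicle DMSO and 100% = killing by high DMSO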
[9] = growth inhibition, single agents and combos, LFS_MB_2R, cell-based, cisplatin combos, synergistic combos for chromothripsis tumors (AID 1671457); details: LFS_MB_2R medulloblastoma cells, stronger effect = higher value;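 also: cells exposed to compound for four days before readout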
[10] = growth inhibition, MDA-MB-436, cell-based, BGB or cisplatin combos, synergistic combos for chromothripsis tumors (AID 1671458; call rule not given here;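 also: cells exposed for 96 hours; 0% = vehicle DMSO and 100% = killing by high DMSO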); details: MDA-MB-436 breast carcinoma growth inhibition, drug combinations, stronger effect = higher value
[11] = UWB1.289_BRCA1 ovarian cancer growth, cell-based, BGB or cisplatin combinations (AID 1671459); details: UWB1.289 BRCA1 ovarian carcinoma, drug combinations, stronger effect = higher value
[12] = drug combination toxicity in non-malignant astrocytes – cell-based, BGB or cisplatin IC20 combos, cytotoxicity control for chromothriptic childhood tumor combination screen (AID 1671460); details: Human astrocytes, viability inhibition, drug combinations, at 0.5 µM, stronger effect = higher value;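 also: cells exposed to compounds for 96 hours before viability readout; 0% = vehicle and 100% = killing control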
[13] = BT084 cell growth, single and combined drugs, ICGC_MB145, cisplatin and BGB IC40 combos (AID 1671461); details: BT084 medulloblastoma cells, drug combinations, stronger effect = higher value;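 also: cells exposed to drugs for 96 hours; 0% = vehicle DMSO and 100% = high DMSO full killing control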
[14] = RCMB18 cell growth, single agent and combined, cisplatin and BGB IC40 combos (AID 1671462); details: RCMB18 medulloblastoma cells, stronger effect = higher value;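 also: cells exposed to compound for four days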
[15] = CRL1545 cell growth, single agent and combined, cisplatin and BGB IC20 combos (AID 1671464); details: CRL1545 osteosarcoma cells, stronger effect = higher value;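 also: cells exposed to compound for 96 hours before readout; 0% = vehicle DMSO and 100% = high DMSO killing control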
[16] = measured here: combination with BGB IC40, at 0.05 µM
[17] = measured here: with BGB IC20 combination, at 0.5 µM
[18] = measured here: with cisplatin IC20 combination, at 0.5 µM
[19] = measured here: combination with cisplatin, at 0.5 µM
[20] = measured here: combination with cisplatin, at 5 µM

In the case of CCC1(O)C(=O)OCc2c1cc1n(c2=O)Cc2cc3cc(O)ccc3nc2-1 (stereo not drawn), the inhibition ([1]; at 0.5 µM, stronger effect = higher value) is reported as -23.8% (inactive), the inhibition ([1]; measured here: combination with BGB IC20, at 0.005 µM) is reported as -39% and the inhibition ([1]; measured here: combination with BGB IC40, at 0.005 µM) is reported as -64.3%. It also gave an inhibition [1, 16] of -39.2%, an inhibition ([1]; measured here: combination with cisplatin, at 0.5 µM, stronger effect = higher value) of -28.8% and an inhibition ([1]; measured here: combination with cisplatin, at 5 µM, stronger effect = higher value) of 80.4%. For the same compound, the inhibition ([2]; BGB combo, at 5 µM) was 96.2%, the inhibition ([2]; at 0.5 µM) was 75% (inactive) and the inhibition ([2]; cisplatin combo, at 5 µM) was 94.5%. It also gave an inhibition [2, 17] of 83.6%, an inhibition [2, 18] of 67.2% and an inhibition ([2]; single agent, at 5 µM) of 96%. For the same compound, the inhibition ([3]; BGB IC20 combo, at 0.005 µM) was -7.43%, the inhibition ([3]; BGB IC40 combo, at 0.005 µM) was -6.67% and the inhibition ([3]; BGB IC40 combo, at 0.05 µM) was 96.1%. The inhibition ([3]; at 0.5 µM) was -15.7% (inactive), the inhibition ([3]; cisplatin combo, at 0.05 µM) was 96.4% and the inhibition ([3]; cisplatin combo, at 0.5 µM) was -28.1%. The inhibition ([3]; cisplatin combo, at 5 µM) was -59%, the inhibition ([3]; measured here: 5 uM single agent, at 5 µM) was -24.3% and the inhibition ([4]; at 0.5 µM) was 46% (inactive). For the same compound, the inhibition [4, 16] was -11.8%, the inhibition [4, 19] was 91.8% and the inhibition [4, 20] was 84.6%. The inhibition ([5]; at 0.5 µM) was 98% (active), the inhibition ([5]; measured here: with BGB IC20, at 0.5 µM) was 97.4% and the inhibition ([5]; measured here: with BGB IC20, at 5 µM) was 98%. The inhibition ([5]; measured here: with cisplatin IC20, at 0.5 µM) was 97.8%, the inhibition ([5]; measured here: with cisplatin IC20, at 5 µM) was 99.5% and the inhibition ([5]; single agent, at 5 µM) was 99.6%. The inhibition ([6]; at 0.5 µM) was 43.5% (inactive), the inhibition ([6]; measured here: combination with BGB at IC20, at 0.5 µM) was 62.2% and the inhibition ([6]; measured here: combination with cisplatin at IC20, at 0.5 µM) was 19%. For the same compound, the inhibition ([7]; at 0.5 µM) was 98.3% (active), the inhibition ([7]; measured here: combo with BGB at IC20, at 0.5 µM) was 98% and the inhibition ([7]; measured here: combo with cisplatin at IC20, at 0.5 µM) was 98.2%. For the same compound, the inhibition ([8]; at 0.5 µM) was 83.6% (active), the inhibition ([8]; measured here: inhibition with BGB combination, at 0.05 µM) was 5.35% and the inhibition ([8]; measured here: inhibition with cisplatin combination, at 0.05 µM) was 7.19%. For the same compound, the inhibition ([9]; at 0.5 µM) was -2.53% (inactive), the inhibition [9, 19] was 28.3% and the inhibition [9, 20] was 65.3%. The inhibition ([10]; at 0.5 µM) was 65.8% (inactive), the inhibition ([10]; measured here: BGB combination, at 0.5 µM) was 59% and the inhibition ([10]; measured here: BGB combination, at 5 µM) was 70.2%. The inhibition ([10]; measured here: cisplatin combination, at 0.5 µM) was 63.8%, the inhibition ([10]; measured here: cisplatin combination, at 5 µM) was 80.3% and the inhibition ([11]; BGB combination, concentration series, at 5 µM) was 95.1%. For the same compound, the inhibition ([11]; at 0.5 µM) was 89% (active), the inhibition ([11]; cisplatin combination, concentration series, at 5 µM) was 102% and the inhibition [12] was 73.4% (inactive). For the same compound, the inhibition ([12]; measured here: combo with BGB IC20) was 82.6%, the inhibition ([12]; measured here: combo with cisplatin IC20) was 57.6% and the inhibition ([13]; at 0.5 µM) was 1.31% (inactive). For the same compound, the inhibition ([13]; cisplatin combination, at 0.5 µM) was 54.4%, the inhibition ([13]; cisplatin combination, at 5 µM) was -68.1% and the inhibition ([13]; measured here: BGB IC40 combination 0.05 uM, at 0.05 µM) was -44.1%. The inhibition ([13]; single agent, at 5 µM) was -0.722%, the inhibition ([14]; at 0.5 µM) was 24% (inactive) and the inhibition ([14]; cisplatin combo, at 5 µM) was 79.3%. The inhibition ([14]; measured here: BGB IC40 combination, at 0.05 µM) was -9.73%, the inhibition [14, 19] was 24.7% and the inhibition ([14]; single agent, at 5 µM) was 49.8%. The inhibition ([15]; at 0.5 µM) was 74.6% (inactive), the inhibition [15, 17] was 87.6% and the inhibition [15, 18] was 67.5%. For the same compound, the inhibition ([15]; single agent, at 0.05 µM) was 14.1% and the inhibition ([15]; single agent, at 5 µM) was 99.4%.
